Data published in PubChem BioAssay AID1159580 (chemical genetic matrix, 2015).
Screen size: about 5,500 compounds; about 2,000 (36%) were called active. About 18% were inconclusive and are not listed. This is one part of the list. Values without a mark were called inactive. No stated cut-off is given here; in the data, active means normalized growth mostly below about 0.91 (no sharp cut-off); inconclusive means no clear call, values can overlap the other calls; inactive means mostly above about 0.92.

Assay: chemical genetic growth profiling, strain panel (AID 1159580);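 further: tested at 20 µM; growth read once vehicle control cultures reached saturation at 30 °C; 1 = growth at the plate median or of vehicle wells; lower values mean less growth of the strain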
Conditions: growth OD
[1] = S. cerevisiae deletion strains, locus YDL101C, strain DUN1, hits give low values
[2] = S. cerevisiae deletion strains, locus YHR030C, strain SLT2, hits give low values

O=C1NC(c2ccccc2Cl)Nc2ccccc21 (centres undefined)
normalized growth (S. cerevisiae deletion strains, locus YAL013W, strain DEP1, hits give low values): 0.997 | normalized growth (S. cerevisiae deletion strains, locus YBR229C, strain ROT2, hits give low values): 1 | normalized growth (S. cerevisiae deletion strains, locus YCL061C, strain MRC1, hits give low values): 0.992 | normalized growth [1]: 1.01 | normalized growth (S. cerevisiae deletion strains, locus YDL134C, strain PPH21, hits give low values): 1.01 | normalized growth (S. cerevisiae deletion strains, locus YDR150W, strain NUM1, hits give low values): 0.998 | normalized growth (S. cerevisiae deletion strains, locus YEL061C, strain CIN8, hits give low values): 0.981 | normalized growth (S. cerevisiae deletion strains, locus YGR078C, strain PAC10, hits give low values): 0.997 | normalized growth [2]: 1.04 | normalized growth (S. cerevisiae deletion strains, locus YHR087W, strain rtc3, hits give low values): 0.998 | normalized growth (S. cerevisiae deletion strains, locus YJL187C, strain SWE1, hits give low values): 0.993 | normalized growth (S. cerevisiae deletion strains, locus YJR043C, strain POL32, hits give low values): 1.02 | normalized growth (S. cerevisiae deletion strains, locus YJR075W, strain HOC1, hits give low values): 0.97 | normalized growth (S. cerevisiae deletion strains, locus YLR039C, strain RIC1, hits give low values): 0.973 | normalized growth (S. cerevisiae deletion strains, locus YLR058C, strain SHM2 (second series), hits give low values): 1 | normalized growth (S. cerevisiae deletion strains, locus YLR085C, strain ARP6, hits give low values): 0.951 | normalized growth (S. cerevisiae deletion strains, locus YLR262C, strain YPT6, hits give low values): 0.977 | normalized growth (S. cerevisiae deletion strains, locus YML094W, strain GIM5, hits give low values): 0.989 | normalized growth (S. cerevisiae deletion strains, locus YMR219W, strain ESC1, hits give low values): 1 | normalized growth (S. cerevisiae deletion strains, locus YMR263W, strain SAP30, hits give low values): 1.01 | normalized growth (S. cerevisiae deletion strains, locus YNL153C, strain GIM3, hits give low values): 1 | normalized growth (S. cerevisiae deletion strains, locus YNL298W, strain CLA4 (second series), hits give low values): 0.997 | normalized growth (S. cerevisiae deletion strains, locus YNL322C, strain KRE1, hits give low values): 0.99 | normalized growth (S. cerevisiae deletion strains, locus YNR030W, strain Alg12, hits give low values): 0.984 | normalized growth (S. cerevisiae deletion strains, locus YPL055C, strain LGE1, hits give low values): 1.03 | normalized growth (S. cerevisiae deletion strains, locus YPL241C, strain CIN2, hits give low values): 0.981 | normalized growth (S. cerevisiae deletion strains, locus YPR135W, strain CTF4, hits give low values): 1.05 | normalized growth (S. cerevisiae strains, strain wild type, hits give low values): 1.01

O=C1Nc2ccccc2/C1=N/N=C\c1ccccc1Cl
normalized growth (S. cerevisiae deletion strains, locus YAR019C, strain CDC15, hits give low values): 0.975 | normalized growth (S. cerevisiae deletion strains, locus YBL105C, strain PKC1, hits give low values): 0.967 | normalized growth (S. cerevisiae deletion strains, locus YBR135W, strain CKS1, hits give low values): 0.986 | normalized growth (S. cerevisiae deletion strains, locus YBR136W, strain MEC1, hits give low values): 0.966 | normalized growth (S. cerevisiae deletion strains, locus YBR160W, strain CDC28, hits give low values): 0.972 | normalized growth (S. cerevisiae deletion strains, locus YDL017W, strain CDC7, hits give low values): 0.97 | normalized growth (S. cerevisiae deletion strains, locus YDL028C, strain MPS1, hits give low values): 0.97 | normalized growth [1]: 0.97 | normalized growth (S. cerevisiae deletion strains, locus YDL108W, strain KIN28, hits give low values): 0.969 | normalized growth (S. cerevisiae deletion strains, locus YDL132W, strain cdc53, hits give low values): 0.977 | normalized growth (S. cerevisiae deletion strains, locus YDL214C, strain PRR2, hits give low values): 0.92 | normalized growth (S. cerevisiae deletion strains, locus YDR052C, strain DBF4, hits give low values): 0.968 | normalized growth (S. cerevisiae deletion strains, locus YDR054C, strain cdc34, hits give low values): 0.97 | normalized growth (S. cerevisiae deletion strains, locus YDR226W, strain ADK1, hits give low values): 0.987 | normalized growth (S. cerevisiae deletion strains, locus YDR477W, strain SNF1, hits give low values): 0.909 | normalized growth (S. cerevisiae deletion strains, locus YER123W, strain YCK3, hits give low values): 0.85 | normalized growth (S. cerevisiae deletion strains, locus YER133W, strain GLC7, hits give low values): 0.928 | normalized growth (S. cerevisiae deletion strains, locus YFL009W, strain cdc4, hits give low values): 0.978 | normalized growth (S. cerevisiae deletion strains, locus YFL029C, strain CAK1, hits give low values): 0.982 | normalized growth (S. cerevisiae deletion strains, locus YFR003C, strain YPI1, hits give low values): 0.966 | normalized growth (S. cerevisiae deletion strains, locus YFR019W, strain FAB1, hits give low values): 0.935 | normalized growth (S. cerevisiae deletion strains, locus YFR028C, strain CDC14, hits give low values): 0.987 | normalized growth (S. cerevisiae deletion strains, locus YGR040W, strain KSS1, hits give low values): 0.903 | normalized growth (S. cerevisiae deletion strains, locus YGR052W, strain FMP48, hits give low values): 0.838 | normalized growth (S. cerevisiae deletion strains, locus YGR092W, strain DBF2, hits give low values): 0.867 | normalized growth [2]: 0.83 (active) | normalized growth (S. cerevisiae deletion strains, locus YHR079C, strain IRE1, hits give low values): 0.906 | normalized growth (S. cerevisiae deletion strains, locus YHR082C, strain KSP1, hits give low values): 0.918 | normalized growth (S. cerevisiae deletion strains, locus YHR205W, strain SCH9, hits give low values): 0.858 | normalized growth (S. cerevisiae deletion strains, locus YIL147C, strain SLN1, hits give low values): 0.973 | normalized growth (S. cerevisiae deletion strains, locus YJL095W, strain BCK1, hits give low values): 0.798 | normalized growth (S. cerevisiae deletion strains, locus YJL128C, strain PBS2, hits give low values): 0.925 | normalized growth (S. cerevisiae deletion strains, locus YJL157C, strain FAR1, hits give low values): 0.928 | normalized growth (S. cerevisiae deletion strains, locus YJR016C, strain ILV3, hits give low values): 0.986 | normalized growth (S. cerevisiae deletion strains, locus YJR066W, strain TOR1 (second series), hits give low values): 0.916 | normalized growth (S. cerevisiae deletion strains, locus YJR066W, strain TOR1, hits give low values): 0.9 | normalized growth (S. cerevisiae deletion strains, locus YKL048C, strain ELM1, hits give low values): 0.901 | normalized growth (S. cerevisiae deletion strains, locus YKL067W, strain YNK1, hits give low values): 0.896 | normalized growth (S. cerevisiae deletion strains, locus YKL101W, strain HSL1, hits give low values): 0.893 | normalized growth (S. cerevisiae deletion strains, locus YKL193C, strain SDS22, hits give low values): 0.971 | normalized growth (S. cerevisiae deletion strains, locus YKL203C, strain TOR2, hits give low values): 0.954 | normalized growth (S. cerevisiae deletion strains, locus YLR113W, strain HOG1, hits give low values): 0.708 (active) | normalized growth (S. cerevisiae deletion strains, locus YLR133W, strain CKI1, hits give low values): 0.916 | normalized growth (S. cerevisiae deletion strains, locus YLR403W, strain SFP1, hits give low values): 0.902 | normalized growth (S. cerevisiae deletion strains, locus YML070W, strain DAK1, hits give low values): 0.897 | normalized growth (S. cerevisiae deletion strains, locus YMR001C, strain CDC5, hits give low values): 0.976 | normalized growth (S. cerevisiae deletion strains, locus YMR205C, strain PFK2 (second series), hits give low values): 0.887 | normalized growth (S. cerevisiae deletion strains, locus YMR277W, strain FCP1, hits give low values): 0.972 | normalized growth (S. cerevisiae deletion strains, locus YNL006W, strain LST8, hits give low values): 0.974 | normalized growth (S. cerevisiae deletion strains, locus YNL020C, strain ARK1, hits give low values): 0.896 | normalized growth (S. cerevisiae deletion strains, locus YNL161W, strain CBK1, hits give low values): 0.976 | normalized growth (S. cerevisiae deletion strains, locus YNL183C, strain NPR1, hits give low values): 0.841 | normalized growth (S. cerevisiae deletion strains, locus YNL207W, strain RIO2, hits give low values): 0.974 | normalized growth (S. cerevisiae deletion strains, locus YNL222W, strain SSU72, hits give low values): 0.979 | normalized growth (S. cerevisiae deletion strains, locus YNL307C, strain MCK1 (second series), hits give low values): 0.855 | normalized growth (S. cerevisiae deletion strains, locus YOL078W, strain AVO1, hits give low values): 0.968 | normalized growth (S. cerevisiae deletion strains, locus YOL136C, strain PFK27, hits give low values): 0.904 | normalized growth (S. cerevisiae deletion strains, locus YOR061W, strain CKA2, hits give low values): 0.888 | normalized growth (S. cerevisiae deletion strains, locus YOR119C, strain RIO1, hits give low values): 0.93 | normalized growth (S. cerevisiae deletion strains, locus YOR231W, strain MKK1, hits give low values): 0.823 | normalized growth (S. cerevisiae deletion strains, locus YOR329C, strain SCD5, hits give low values): 0.965 | normalized growth (S. cerevisiae deletion strains, locus YPL031C, strain PHO85, hits give low values): 0.877 | normalized growth (S. cerevisiae deletion strains, locus YPL153C, strain RAD53, hits give low values): 0.915 | normalized growth (S. cerevisiae deletion strains, locus YPL204W, strain HRR25, hits give low values): 0.888 | normalized growth (S. cerevisiae deletion strains, locus YPL209C, strain IPL1, hits give low values): 0.977 | normalized growth (S. cerevisiae deletion strains, locus YPL256C, strain CLN2, hits give low values): 0.907 | normalized growth (S. cerevisiae deletion strains, locus YPR025C, strain CCL1, hits give low values): 0.97 | normalized growth (S. cerevisiae deletion strains, locus YPR106W, strain ISR1, hits give low values): 0.97 | normalized growth (S. cerevisiae deletion strains, locus YPR111W, strain DBF20, hits give low values): 0.963 | normalized growth (S. cerevisiae deletion strains, strain NNK1, hits give low values): 0.967 | normalized growth (S. cerevisiae deletion strains, strain TSCII, hits give low values): 0.976
